Several values for one entry are separate records, joined by “and”; a condition that tells them apart may be missing. Equal entries are not always repeated. Some structures have more than one record in an assay (separate samples or runs), and their calls can disagree. Activity calls are given as the source filed them. Where a call stands in place of a potency, no number is given. Unless noted, calls come from the whole dose curve; as a rule, active = well fitted curve in the direction sought with a large enough effect in the repeat runs; inconclusive = weak or mixed curves; inactive = no such curve, though single readings can be large; an effect the other way counts as inactive or inconclusive. Residues, ends and D or L forms follow the SMILES beside them.
Legend:
[1] = qHTS assay to identify small molecule antagonists of the glucocorticoid receptor (GR) signaling pathway - cell viability counter screen (AID 720693); note: nearly all actives have a fitted effect of over 55% in size
[2] = qHTS assay for identifying genotoxic compounds that show differential cytotoxicity against isogenic chicken DT40 cell lines with known DNA damage response pathways - wild type cell line (AID 743012); note: nearly all actives have a fitted effect of over 60% in size; note: potency is the fitted concentration of half-maximal effect
Method in brief: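 300 wt DT40 cells/well; cpd (DMSO) pintool-transferred after ~0.5 h at 37 C/5% CO2; 40 h incubation; CellTiter-Glo added, 30 min RT; luminescence read.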

[3] = qHTS assay for identifying genotoxic compounds that show differential cytotoxicity against isogenic chicken DT40 cell lines with known DNA damage response pathways - Rev3 mutant cell line (AID 743014); note: nearly all actives have a fitted effect of over 55% in size; note: potency is the fitted concentration of half-maximal effect
[4] = qHTS assay for identifying genotoxic compounds that show differential cytotoxicity against isogenic chicken DT40 cell lines with known DNA damage response pathways - Rad54/Ku70 mutant cell line (AID 743015); note: nearly all actives have a fitted effect of over 60% in size; note: potency is the fitted concentration of half-maximal effect
[5] = qHTS assay to identify small molecule antagonists of the androgen receptor (AR) signaling pathway - cell viability counter screen (AID 743033; note: nearly all actives have a fitted effect of over 45% in size)
[6] = qHTS assay to identify small molecule antagonists of the androgen receptor (AR) signaling pathway using the MDA cell line - cell viability counter screen (AID 743041; note: nearly all actives have a fitted effect of over 45% in size; note: potency is the fitted concentration of half-maximal effect)
Method in brief: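 Compound exposure lasted 16 h at 37C in MDA-kb2 AR-luc cells stimulated with R1881. Protease-based CellTiter-Fluor reagent was applied for the final 30 min and fluorescence measured.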

[7] = qHTS assay to identify small molecule antagonists of the thyroid receptor (TR) signaling pathway - cell viability counter screen (AID 743064); note: nearly all actives have a fitted effect of over 50% in size; note: potency is the fitted concentration of half-maximal effect
Method in brief: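 CellTiter-Fluor readout, 30 min at 37 °C/5% CO2, following 23.5 h incubation of GH3.TRE-Luc cells with test compound and 1 nM T3 (final).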

[8] = qHTS assay to identify small molecule antagonists of the thyroid receptor (TR) signaling pathway (AID 743065); note: series mostly up to about 70 µM; nearly all actives have a fitted effect of over 55% in size
Method in brief: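 GH3.TRE-Luc rat pituitary cells (two TREs driving luciferase) were dosed with compound, then stimulated with 1 nM T3 (final) for 23.5 h at 37 C. ONE-Glo luminescence was the read-out, with CellTiter-Fluor fluorescence as the cytotoxicity counter-screen.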

[9] = tested on: thyroid hormone receptor (rat, GH3 cells); test: qHTS assay to identify small molecule agonists of the thyroid receptor (TR) signaling pathway (AID 743066; calls by dose curve)
[10] = molecular target: Estrogen receptor (Homo sapiens) (UniProt P03372); test: qHTS assay to identify small molecule antagonists of the estrogen receptor alpha (ER-alpha) signaling pathway (AID 743069; active = well fitted curve in the direction sought with a large enough effect in the signal ratio in the repeat runs, not every such curve was filed as active; inconclusive = weak or mixed curves, or effect the other way; inactive = no such curve, though single readings can be large or run the other way; the % refers to the signal ratio)
Method in brief: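 In this cell-based reporter format, GripTite HEK293 cells harbouring ER-alpha-UAS-bla were grown overnight with 2% charcoal-stripped FBS, dosed with DMSO-dissolved compounds, then challenged with 17beta-estradiol. After 18 hr at 37C, beta-lactamase activity was detected by FRET fluorescence.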

[11] = qHTS assay to identify small molecule antagonists of the estrogen receptor alpha (ER-alpha) signaling pathway - cell viability counter screen (AID 743074; calls by dose curve; note: nearly all actives have a fitted effect of over 45% in size; note: potency is the fitted concentration of half-maximal effect)
[12] = molecular target: Estrogen receptor (Homo sapiens) (UniProt P03372); test: qHTS assay to identify small molecule agonists of the estrogen receptor alpha (ER-alpha) signaling pathway (AID 743075; calls by dose curve; note: potency is the fitted concentration of half-maximal effect)
[13] = molecular target: Estrogen receptor (Homo sapiens) (UniProt P03372); test: qHTS assay to identify small molecule agonists of the estrogen receptor alpha (ER-alpha) signaling pathway using the BG1 cell line (AID 743079); note: nearly all actives have a fitted effect of over 20% in size; note: potency is the fitted concentration of half-maximal effect
[14] = qHTS assay to identify small molecule antagonists of the estrogen receptor alpha (ER-alpha) signaling pathway using the BG1 cell line (AID 743080; calls by dose curve;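 note: BG1 cells stimulated with 17beta-estradiol alongside compound; series mostly up to about 70 µM; nearly all actives have a fitted effect of over 25% in size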)
Method in brief: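 Luciferase inhibition measured with ONE-Glo after 30 min at RT in BG1Luc4E2 cells given test compounds and 17beta-estradiol for 21.5 h at 37 C; CellTiter-Fluor viability read in the same wells beforehand.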

[15] = qHTS assay to identify small molecule antagonists of the estrogen receptor alpha (ER-alpha) signaling pathway using the BG1 cell line - cell viability counter screen (AID 743081);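 note: compound given together with 17beta-estradiol as the ER stimulus; nearly all actives have a fitted effect of over 45% in size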; note: potency is the fitted concentration of half-maximal effect
[16] = molecular target: Aromatase (Homo sapiens) (UniProt P11511); test: qHTS assay to identify aromatase inhibitors (AID 743083); note: series mostly up to about 70 µM; nearly all actives have a fitted effect of over 55% in size
[17] = qHTS assay to identify aromatase inhibitors - cell viability counter screen (AID 743084); note: potency is the fitted concentration of half-maximal effect
[18] = molecular target: Androgen receptor (Homo sapiens) (UniProt P10275); test: qHTS assay to identify small molecule antagonists of the androgen receptor (AR) signaling pathway (AID 743035; active = well fitted inhibition curve with a large enough effect in the signal ratio in the repeat runs, not every such curve was filed as active; inconclusive = weak or mixed curves, or effect the other way; inactive = no such curve, though single readings can be large or run the other way; the % refers to the signal ratio)
Method in brief: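 In this cell-based reporter screen, compounds were tested in concentration series against R1881-activated HEK293 cells expressing beta-lactamase under UAS control; after 16 h at 37C, FRET substrate was added and fluorescence read 2 h later.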

[19] = molecular target: Androgen receptor (Homo sapiens) (UniProt P10275); test: qHTS assay to identify small molecule agonists of the androgen receptor (AR) signaling pathway using the MDA cell line (AID 743040; note: nearly all actives have a fitted effect of over 20% in size; note: potency is the fitted concentration of half-maximal effect)
Method in brief: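 Testing was done with the MDA-kb2 AR-luc line, a human breast carcinoma stably transfected with MMTV-luciferase containing AR and GR response elements. Cells were exposed 16 h at 37C before ONE-Glo luminescence detection.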

[20] = molecular target: Androgen receptor (Homo sapiens) (UniProt P10275); test: qHTS assay to identify small molecule antagonists of the androgen receptor (AR) signaling pathway using the MDA cell line (AID 743042; note: nearly all actives have a fitted effect of over 55% in size)
Method in brief: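 MDA-kb2 breast carcinoma cells carrying MMTV-luciferase (AR/GR responsive) were co-treated with compounds and the agonist R1881 for 16 h at 37C. Inhibition read as ONE-Glo luminescence; CellTiter-Fluor fluorescence measured in parallel for cytotoxicity.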

Sequence of Androgen receptor (Homo sapiens) (P10275 whole entry, looked up): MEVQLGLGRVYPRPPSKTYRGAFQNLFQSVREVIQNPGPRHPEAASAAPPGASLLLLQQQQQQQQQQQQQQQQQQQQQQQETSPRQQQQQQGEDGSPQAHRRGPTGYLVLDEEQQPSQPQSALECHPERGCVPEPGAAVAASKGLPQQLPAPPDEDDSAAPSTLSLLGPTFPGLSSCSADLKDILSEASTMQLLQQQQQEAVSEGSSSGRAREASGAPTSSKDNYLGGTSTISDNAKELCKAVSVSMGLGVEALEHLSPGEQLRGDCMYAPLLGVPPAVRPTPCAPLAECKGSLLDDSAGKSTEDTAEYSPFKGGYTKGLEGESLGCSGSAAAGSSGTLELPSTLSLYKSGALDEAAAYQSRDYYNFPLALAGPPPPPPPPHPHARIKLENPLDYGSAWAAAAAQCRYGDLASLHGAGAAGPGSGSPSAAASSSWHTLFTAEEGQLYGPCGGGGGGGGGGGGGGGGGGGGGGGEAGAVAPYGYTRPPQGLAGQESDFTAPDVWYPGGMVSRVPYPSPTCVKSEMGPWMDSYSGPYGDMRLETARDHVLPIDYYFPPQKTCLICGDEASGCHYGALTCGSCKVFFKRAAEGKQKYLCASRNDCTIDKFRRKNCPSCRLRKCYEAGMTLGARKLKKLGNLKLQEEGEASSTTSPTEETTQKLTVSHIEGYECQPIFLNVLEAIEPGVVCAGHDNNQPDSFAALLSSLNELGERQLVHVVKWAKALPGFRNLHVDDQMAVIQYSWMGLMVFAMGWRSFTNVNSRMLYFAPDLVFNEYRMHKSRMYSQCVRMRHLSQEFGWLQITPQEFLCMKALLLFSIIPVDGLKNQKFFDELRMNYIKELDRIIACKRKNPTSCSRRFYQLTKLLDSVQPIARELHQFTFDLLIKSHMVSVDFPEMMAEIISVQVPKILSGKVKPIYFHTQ
Sequence of Aromatase (Homo sapiens) (P11511 whole entry, looked up): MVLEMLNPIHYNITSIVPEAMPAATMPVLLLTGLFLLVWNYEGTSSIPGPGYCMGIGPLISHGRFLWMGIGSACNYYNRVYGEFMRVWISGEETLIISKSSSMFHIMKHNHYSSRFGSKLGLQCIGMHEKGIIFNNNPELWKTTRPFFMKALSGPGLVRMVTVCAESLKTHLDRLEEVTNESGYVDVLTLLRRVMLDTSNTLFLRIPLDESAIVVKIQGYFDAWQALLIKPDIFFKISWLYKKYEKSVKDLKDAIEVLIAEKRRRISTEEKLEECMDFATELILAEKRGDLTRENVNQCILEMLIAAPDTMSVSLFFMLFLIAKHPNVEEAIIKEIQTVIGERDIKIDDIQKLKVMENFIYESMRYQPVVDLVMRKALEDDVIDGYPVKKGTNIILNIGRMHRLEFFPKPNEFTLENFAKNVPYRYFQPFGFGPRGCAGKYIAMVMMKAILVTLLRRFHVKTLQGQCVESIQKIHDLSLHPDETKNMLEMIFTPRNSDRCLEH
Sequence of Estrogen receptor (Homo sapiens) (P03372 whole entry, looked up): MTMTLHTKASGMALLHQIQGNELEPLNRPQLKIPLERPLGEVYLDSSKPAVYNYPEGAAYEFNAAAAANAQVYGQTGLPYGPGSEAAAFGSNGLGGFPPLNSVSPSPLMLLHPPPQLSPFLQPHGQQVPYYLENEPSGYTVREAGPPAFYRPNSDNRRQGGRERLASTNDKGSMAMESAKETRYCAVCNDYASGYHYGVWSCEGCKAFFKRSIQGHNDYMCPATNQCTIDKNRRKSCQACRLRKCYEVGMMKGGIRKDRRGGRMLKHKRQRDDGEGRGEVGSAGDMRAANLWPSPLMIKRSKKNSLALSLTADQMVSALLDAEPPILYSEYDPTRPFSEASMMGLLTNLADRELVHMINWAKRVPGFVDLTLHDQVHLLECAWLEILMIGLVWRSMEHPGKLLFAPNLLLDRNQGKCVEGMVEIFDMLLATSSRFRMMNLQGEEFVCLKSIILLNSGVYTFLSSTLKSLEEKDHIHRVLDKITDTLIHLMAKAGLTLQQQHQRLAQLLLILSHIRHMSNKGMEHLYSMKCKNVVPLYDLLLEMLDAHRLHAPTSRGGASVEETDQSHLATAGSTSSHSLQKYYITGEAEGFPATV

SMILES	Potency [1]	Potency [2]	Potency [3]	Potency [4]	outcome [5]	Potency [6]	Potency [7]	Potency [8]	Potency [9]	Potency [10]	Potency [11]	Potency [12]	Potency [13]	Potency [14]	Potency [15]	Potency [16]	Potency [17]	outcome [18]	Potency [19]	outcome [20]
CC(=O)Nc1nnc(S(N)(=O)=O)s1	inactive	inactive	inactive	inactive	inactive	inactive	inactive	inactive	inactive	inactive	inactive	inactive	inactive	inactive	inactive	inactive	inactive			
O=C(O)C(=O)O	inactive	inactive	inactive	inactive	inactive	inactive	inactive				inactive				inactive	inactive	inactive			
O=S(=O)(O)NC1CCCCC1	inactive	inactive	inactive	inactive	inactive	inactive	inactive	inactive	inactive		inactive				inactive	inactive	inactive			
O=NO	inactive	inactive	inactive	inactive	inactive	inactive	inactive	inactive	inactive		inactive				inactive	inactive	inactive			
Cc1cc(=O)n(-c2ccccc2)n1C	inactive	inactive	inactive	inactive	inactive	inactive	inactive	inactive	inactive	inactive	inactive	inactive	inactive	inactive	inactive	inactive	inactive	inactive	inactive	inactive
O=c1ccc2ccccc2o1	inactive	inactive	inactive	inactive	inactive	inactive	inactive	inactive	inactive	inactive	inactive	inactive	18.8 µM (active) and inactive	inactive	inactive	inactive	inactive			
CCCC(CCC)C(=O)O	inactive	inactive	inactive	inactive	inactive	inactive	inactive	inactive	inactive	inactive	inactive	inactive	inactive	inactive	inactive	inactive	inactive			
NNC(=O)c1ccncc1	inactive	inactive	inactive	inactive	inactive	inactive	inactive	inactive	inactive	inactive	inactive	inactive	inactive	inactive	inactive	inactive	inactive			
CCCN(CCC)S(=O)(=O)c1ccc(C(=O)O)cc1	inactive	inactive	inactive	inactive		inactive	inactive	inactive	inactive		inactive				inactive	inactive	inactive	inactive		inactive
CC(O)C(=O)O (stereo unspecified)	inactive	inactive	inactive	inactive	inactive	inactive	inactive	inactive	inactive	inactive	inactive	inactive	inactive	inactive	inactive	inactive	inactive			
Oc1ccc(/C=C/c2cc(O)cc(O)c2)cc1	inactive	7.17 µM (active) and 30.6 µM (active)	7.17 µM (active) and 15.5 µM (active) and 21.7 µM (active)	9.02 µM (active) and 27.6 µM (active) and 30.6 µM (active)		inactive	inactive and 27.6 µM (active) and 27.3 µM (active)		inactive		inactive	6.44 µM [inconclusive] (active) and 8.8 nM [inconclusive] (active) and 19.5 µM [inconclusive] (active)	7.17 µM (active) and 15.5 µM (active) and 9.69 µM (active)		inactive		inactive		6.92 µM (active) and 2.73 µM (active)	inactive
CNC[C@H](O)c1cccc(O)c1	inactive	inactive	inactive	inactive	inactive	inactive	inactive	inactive	inactive		inactive and 3.89 µM (active)				inactive	inactive	inactive			
COC(=O)[C@H](Cc1ccccc1)NC(=O)[C@@H](N)CC(=O)O (H-Asp-Phe-OMe)	inactive	inactive	inactive	inactive	inactive	inactive	inactive	inactive	inactive	inactive	inactive	inactive	inactive	inactive	inactive	inactive	inactive			
O=C(O)c1[nH]n(-c2ccc(S(=O)(=O)O)cc2)c(=O)c1N=Nc1ccc(S(=O)(=O)O)cc1	inactive	inactive	inactive	inactive	inactive	15 µM (active) and 61.3 µM (active) and 57.1 µM (active)	54.6 µM (active) and 50.9 µM (active)	inactive	inactive	inactive	inactive	inactive	inactive	inactive	inactive and 54.6 µM (active) and 64.1 µM (active)	inactive	30.7 µM (active) and 57.1 µM (active)			
Nc1ccc(C(=O)O)cc1	inactive	inactive	inactive	inactive	inactive	inactive				inactive	inactive	inactive	inactive	inactive	inactive	inactive	inactive			
